# Measured values taken from PubChem BioAssay (NCATS).
# Inconclusive results are not listed. Entries that show only a call come without a potency. Values without a mark were called inactive. The source made the active and inactive calls. The call rests on the fitted dose curve.
# How the values were obtained:
# [1] = Primary qHTS for Huh7 cytotoxicity: counterscreen for inhibitors of MERS-S pseudotyped particle cell entry (AID 1479147); details: cell viability read-out; series mostly up to 57.1 µM
# [2] = Primary qHTS for inhibitors of MERS-S pseudo-typed particle cell entry (AID 1479149); details: MERS-S pseudotyped particle entry, luciferase; series mostly up to 57.1 µM; further: nearly all actives have a fitted effect of over 60% in size; further: potency means the concentration at half of the fitted maximal effect
# [3] = Primary qHTS for Vero E6 cytotoxicity: counterscreen for inhibitors of SARS-S pseudo-typed particle cell entry (AID 1479150); details: cell viability; series mostly up to 57.1 µM
smiles,measurement,setting,value
CCOCCn1c(N2CCCN(C)CC2)nc2ccccc21,Potency,[1],inactive
same,Potency,[2],inactive
same,Potency,[3],inactive
O=C(O)c1ccccc1Nc1cc(Cl)ccc1C(=O)O,Potency,[1],inactive
same,Potency,[2],inactive
same,Potency,[3],inactive
Nc1ccn(C2CO[C@H](CO)O2)c(=O)n1 (stereo not given in full),Potency,[1],inactive
same,Potency,[2],inactive
same,Potency,[3],inactive
C=CCOc1cc(Cl)ccc1C(=O)NCCN(CC)CC,Potency,[1],inactive
same,Potency,[2],inactive
same,Potency,[3],inactive
CCn1c(=O)c2c(nc(C=Cc3ccc(OC)c(OC)c3)n2C)n(CC)c1=O,Potency,[1],inactive
same,Potency,[2],inactive
same,Potency,[3],inactive
CCCCCCCCCCCCOS(=O)(=O)O,Potency,[1],inactive
same,Potency,[2],inactive
same,Potency,[3],inactive
CN1CCN(c2cc3c(cc2F)c(=O)c(C(=O)O)cn3-c2ccc(F)cc2)CC1,Potency,[1],inactive
same,Potency,[2],inactive
same,Potency,[3],inactive
CCN1C(=O)c2ccccc2C1Nc1ccc(OCCN2CCCCC2)cc1 (stereo not given),Potency,[1],inactive
same,Potency,[2],inactive
same,Potency,[3],inactive
C#CC1(O)CC[C@H]2[C@@H]3CCC4=CCCC[C@@H]4[C@H]3CC[C@@]21C (stereo not given in full),Potency,[1],inactive
same,Potency,[2],inactive
same,Potency,[3],inactive
CCOCCOC(=O)/C=C/c1ccc(OC)cc1,Potency,[1],inactive
same,Potency,[2],inactive
same,Potency,[3],inactive
CCN(CC)CCOc1ccccc1C(=O)CCc1ccccc1,Potency,[1],inactive
same,Potency,[2],inactive
same,Potency,[3],inactive
CCOC(=O)c1cc(=O)c2c(OCC(COc3cccc4oc(C(=O)OCC)cc(=O)c34)OC(=O)[C@@H](N)CCCCN)cccc2o1,Potency,[1],inactive
same,Potency,[2],inactive
same,Potency,[3],inactive
O=C1OC(c2ccc(O)cc2)(c2ccc(O)cc2)c2ccccc21,Potency,[1],inactive
same,Potency,[2],inactive
same,Potency,[3],inactive
CN(Cc1cc(Br)cc(Br)c1N)C1CCCCC1,Potency,[1],inactive
same,Potency,[2],inactive
same,Potency,[3],inactive
C/C=C(/C(=C/C)c1ccc(O)cc1)c1ccc(O)cc1,Potency,[1],inactive
same,Potency,[2],inactive
same,Potency,[3],inactive
CCOC(=O)c1ccc(OC(=O)CCCCCN=C(N)N)cc1,Potency,[1],inactive
same,Potency,[2],inactive
same,Potency,[3],inactive
O=C(OCC(O)CO)c1ccccc1Nc1ccnc2cc(Cl)ccc12 (stereo not given),Potency,[1],inactive
same,Potency,[2],inactive
same,Potency,[3],inactive
CN(C)CC[C@@H](c1ccc(Cl)cc1)c1ccccn1,Potency,[1],inactive
same,Potency,[2],inactive
same,Potency,[3],inactive
CCc1oc2ccccc2c1C(=O)c1cc(Br)c(O)c(Br)c1,Potency,[1],inactive
same,Potency,[2],inactive
same,Potency,[3],inactive
CN(C)CCCOC1(Cc2ccccc2)CCCCCC1,Potency,[1],inactive
same,Potency,[2],inactive
same,Potency,[3],inactive
OCc1ccccc1O,Potency,[1],inactive
same,Potency,[2],inactive
same,Potency,[3],inactive
O=S(=O)(c1cccc2cnccc12)N1CCCNCC1,Potency,[1],inactive
same,Potency,[2],inactive
same,Potency,[3],inactive
CC(=O)OCC(=O)NCCCOc1cccc(CN2CCCCC2)c1,Potency,[1],inactive
same,Potency,[2],inactive
same,Potency,[3],inactive
CCN[C@@H]1C[C@H](N)[C@@H](OC2OC(CN)=CCC2N)[C@H](O)[C@H]1O[C@H]1OC[C@](C)(O)[C@H](NC)[C@H]1O (stereo not given in full),"activity change, negative = cytotoxicity",[1],-16.5% [at 0.573 µM]
same,outcome,[2],inactive [at 0.573 µM]
same,"activity change, negative = cytotoxicity",[3],-4.98% [at 0.573 µM]
CCc1ccc(C(=O)C(C)CN2CCCCC2)cc1 (stereo not given),Potency,[1],inactive
same,Potency,[2],inactive
same,Potency,[3],inactive
C/C=C/C(=O)N(CC)c1ccccc1C,Potency,[1],inactive
same,Potency,[2],inactive
same,Potency,[3],inactive
CCCCCCOC(=O)NC(=N)c1ccc(NCc2nc3cc(C(=O)N(CCC(=O)OCC)c4ccccn4)ccc3n2C)cc1,Potency,[1],inactive
same,Potency,[2],10 µM (active)
same,Potency,[3],inactive
CC1CC(=O)NN=C1c1ccc(NCC(C)(C)NCC(O)COc2cc(Cl)ccc2C#N)cc1 (stereo not given),Potency,[1],inactive
same,Potency,[2],inactive
same,Potency,[3],inactive
CCN(CC)C(=O)Nc1ccc(OCC(O)CNC(C)(C)C)c(C(C)=O)c1 (stereo not given),Potency,[1],inactive
same,Potency,[2],inactive
same,Potency,[3],inactive
O=C(OCc1ccccc1)c1ccc(O)cc1,Potency,[1],inactive
same,Potency,[2],inactive
same,Potency,[3],inactive
O=c1oc2c(O)c(O)cc3c(=O)oc4c(O)c(O)cc1c4c23,Potency,[1],inactive
same,Potency,[2],inactive
same,Potency,[3],inactive
CCCCNc1ccc(C(=O)OCCN(C)C)cc1,Potency,[1],inactive
same,Potency,[2],inactive
same,Potency,[3],inactive
C#C[C@]1(O)CC[C@H]2[C@@H]3CCC4=CC(=O)CCC4=C3C=C[C@@]21CC,Potency,[1],inactive
same,Potency,[2],inactive
same,Potency,[3],inactive
CN(C)CCN(Cc1ccccc1)c1ccccn1,Potency,[1],inactive
same,Potency,[2],inactive
same,Potency,[3],inactive
CCOC(=O)OC(C)OC1=C(C(=O)Nc2ccccn2)N(C)S(=O)(=O)c2ccccc21 (stereo not given),Potency,[1],inactive
same,Potency,[2],inactive
same,Potency,[3],inactive
Cc1ccc(/C(=C\CN2CCCC2)c2ccccn2)cc1,Potency,[1],inactive
same,Potency,[2],inactive
same,Potency,[3],inactive
CN(C)CCN1C(=O)c2ccccc2N(C)c2ccccc21,Potency,[1],inactive
same,Potency,[2],inactive
same,Potency,[3],inactive
C(=C\c1ccccc1)/CN1CCN(C(c2ccccc2)c2ccccc2)CC1,Potency,[1],inactive
same,Potency,[2],inactive
same,Potency,[3],inactive
NS(=O)(=O)c1cc2c(cc1Cl)CN(C1CCCCC1)C2=O,Potency,[1],inactive
same,Potency,[2],inactive
same,Potency,[3],inactive
O=C(CCCN1CCN(c2ccc(F)cc2)CC1)NC1c2ccccc2CSc2ccccc21 (stereo not given),Potency,[1],inactive
same,Potency,[3],inactive
C=C1c2cccc(O)c2C(O)=C2C(=O)[C@]3(O)C(O)=C(C(N)=O)C(=O)[C@@H](N(C)C)[C@@H]3[C@@H](O)[C@H]12,Potency,[1],inactive
same,Potency,[2],inactive
same,Potency,[3],inactive
CCC1NC(=O)c2cc(S(N)(=O)=O)c(Cl)cc2N1 (stereo not given),Potency,[1],inactive
same,Potency,[2],inactive
same,Potency,[3],inactive
CCOC(=O)[C@H](CCc1ccccc1)N[C@@H](C)C(=O)N1C(=O)N(C)C[C@H]1C(=O)O,Potency,[1],inactive
same,Potency,[2],inactive
same,Potency,[3],inactive
Cn1cc(C(=O)[C@@H]2CCc3nc[nH]c3C2)c2ccccc21,Potency,[1],inactive
same,Potency,[2],inactive
same,Potency,[3],inactive
CCCCCOc1ccccc1/C(=C\SC)n1ccnc1,Potency,[1],inactive
same,Potency,[3],inactive
CCCCN(CCCC)CC(O)c1cc(Cl)cc2c1-c1ccc(Cl)cc1/C2=C/c1ccc(Cl)cc1 (stereo not given),Potency,[1],inactive
same,Potency,[3],inactive
OC(CCN1CCCCC1)(c1ccccc1)c1ccccc1,Potency,[1],inactive
same,Potency,[2],inactive
same,Potency,[3],inactive
Nc1c(NC/C=C\COc2cc(CN3CCCCC3)ccn2)c(=O)c1=O,Potency,[1],inactive
same,Potency,[2],inactive
same,Potency,[3],inactive
CN1CCN(C2=Nc3ccccc3Sc3ccc(Cl)cc32)CC1,Potency,[1],inactive
same,Potency,[2],inactive
same,Potency,[3],inactive
O=c1[nH]c(=O)c2[nH]c(=O)[nH]c2[nH]1,outcome,[1],inactive [at 11.4 µM]
same,outcome,[2],inactive [at 11.4 µM]
same,outcome,[3],inactive [at 11.4 µM]
NC(=O)Cc1cccc(C(=O)c2ccccc2)c1N,Potency,[1],inactive
same,Potency,[2],inactive
same,Potency,[3],inactive
CCCCNc1ccc(C(=O)OCCN(CC)CC)cc1,Potency,[1],inactive
same,Potency,[2],inactive
same,Potency,[3],inactive
OC(CCCN1CCCCC1)(c1ccccc1)c1ccccc1,Potency,[1],inactive
same,Potency,[3],inactive
Cc1c(-c2ccccc2)oc2c(C(=O)OCCN3CCCCC3)cccc2c1=O,Potency,[1],inactive
same,Potency,[2],inactive
same,Potency,[3],inactive
O=C(OCC(O)CO)c1ccccc1Nc1ccnc2c(C(F)(F)F)cccc12 (stereo not given),Potency,[1],inactive
same,Potency,[2],inactive
same,Potency,[3],inactive
Nc1ccn([C@H]2CC[C@@H](CO)O2)c(=O)n1,Potency,[1],inactive
same,Potency,[2],inactive
same,Potency,[3],inactive
C[C@@H]1CCC[C@H](C)N1CCCC(O)(c1ccccc1)c1ccccn1 (stereo not given in full),Potency,[1],inactive
same,Potency,[2],inactive
same,Potency,[3],inactive
Cc1ncc(COP(=O)(O)O)c(C=O)c1O,Potency,[1],inactive
same,Potency,[2],inactive
same,Potency,[3],inactive
C[C@H](O)C(=O)Nc1c(I)c(C(=O)NC(CO)CO)c(I)c(C(=O)NC(CO)CO)c1I,Potency,[1],inactive
same,Potency,[2],inactive
same,Potency,[3],inactive
C[C@@H](C1=C(CCN(C)C)Cc2ccccc21)c1ccccn1,Potency,[1],inactive
same,Potency,[2],inactive
same,Potency,[3],inactive
CC(=O)Nc1ccc(S(=O)(=O)Nc2ccc([N+](=O)[O-])cc2)cc1,Potency,[1],inactive
same,Potency,[2],inactive
same,Potency,[3],inactive
CCCC(=O)OC[C@@H](OC(=O)CCC)[C@@H](OC(=O)CCC)[C@H](Cn1c2nc(=O)[nH]c(=O)c-2nc2cc(C)c(C)cc21)OC(=O)CCC,Potency,[1],inactive
same,Potency,[2],inactive
same,Potency,[3],inactive
CCOC(=O)[C@H](CCc1ccccc1)N[C@@H](C)C(=O)N(CC(=O)O)C1Cc2ccccc2C1,Potency,[1],inactive
same,Potency,[2],inactive
same,Potency,[3],inactive
COc1ccccc1OC(=O)Oc1ccccc1OC,Potency,[1],inactive
same,Potency,[2],inactive
same,Potency,[3],inactive
COC(=O)C1=C(C)NC(C)=C(C(=O)OC(C)(C)CN(C)CCC(c2ccccc2)c2ccccc2)C1c1cccc([N+](=O)[O-])c1 (stereo not given),Potency,[1],inactive
same,Potency,[3],inactive
CCOc1ccc(C(=O)OCCN(CC)CC)cc1,Potency,[1],inactive
same,Potency,[2],inactive
same,Potency,[3],inactive
C=CCc1ccccc1OCC(O)CNC(C)C (stereo not given),Potency,[1],inactive
same,Potency,[2],inactive
same,Potency,[3],inactive
C1CCN2C[C@@H]3C[C@@H](CN4CCCC[C@@H]34)[C@H]2C1,Potency,[1],inactive
same,Potency,[2],inactive
same,Potency,[3],inactive
OCCN1CCN(CCCN2c3ccccc3C=Cc3ccccc32)CC1,Potency,[1],inactive
same,Potency,[3],inactive
CN1CCC(=C2c3ccccc3CCc3sccc32)CC1,Potency,[1],inactive
same,Potency,[2],10 µM (active)
same,Potency,[3],inactive
O=C(NC1CCN(CCc2c[nH]c3ccccc23)CC1)c1ccccc1,Potency,[1],inactive
same,Potency,[2],inactive
same,Potency,[3],inactive
Cc1ccc(N(CC2=NCCN2)c2cccc(O)c2)cc1,Potency,[1],inactive
same,Potency,[2],inactive
same,Potency,[3],inactive
COC(=O)C1=C(C)NC(C)=C(C(=O)OC)C1c1ccccc1[N+](=O)[O-],Potency,[1],inactive
same,Potency,[2],inactive
same,Potency,[3],inactive
CCCCC(CC)COC(=O)C(C#N)=C(c1ccccc1)c1ccccc1 (stereo not given),Potency,[1],inactive
same,Potency,[2],inactive
same,Potency,[3],inactive
CN(C)CCC(c1ccccc1)c1ccccn1 (stereo not given),Potency,[1],inactive
same,Potency,[2],inactive
same,Potency,[3],inactive
CCOc1ccccc1O[C@H](c1ccccc1)[C@H]1CNCCO1,Potency,[1],inactive
same,Potency,[2],inactive
same,Potency,[3],inactive
CN1CCC(=C2c3ccccc3CCc3cccnc32)CC1,Potency,[1],inactive
same,Potency,[2],inactive
same,Potency,[3],inactive
CCCCN1CCCC[C@H]1C(=O)Nc1c(C)cccc1C,Potency,[1],inactive
same,Potency,[2],inactive
same,Potency,[3],inactive
CCCCCCCCCCCCCCCCCCOCC(O)CO (stereo not given),Potency,[1],inactive
same,Potency,[3],inactive
CCCCc1cc2ccccc2c(OCCN(C)C)n1,Potency,[1],inactive
same,Potency,[3],inactive
COc1ccccc1N1CCN(CC(O)COc2cccc3ccccc23)CC1 (stereo not given),Potency,[1],inactive
same,Potency,[3],inactive
O=C(Nc1ccc(Cl)cc1)Nc1ccc(Cl)c(C(F)(F)F)c1,Potency,[1],inactive
same,Potency,[3],inactive
Clc1ccc(Cn2c(CN3CCCC3)nc3ccccc32)cc1,Potency,[1],inactive
same,Potency,[3],inactive
O=C(c1ccc(F)cc1)C1CCN(CCn2c(=O)[nH]c3ccccc3c2=O)CC1,Potency,[1],inactive
same,Potency,[3],inactive
